Measured values reported in paper PMC7862700, “An all-to-all approach to the identification of sequence-specific readers for epigenetic DNA modifications on cytosine”.

Assays:
Test in all cases: DAPPL (digital affinity profiling via proximity ligation, sequencing); 10 mM Tris-HCl pH 7.5, 50 mM NaCl, 1 mM DTT, 4% glycerol, room temperature, 30 min; GST-TFs on glutathione beads, 16-mer random dsDNA library, 0.1% formaldehyde crosslink after washing; high values mean tight binding
FEV = target: T1, FEV (Homo sapiens, UniProt Q99581 1-238); conditions: protein: recombinant; tags: N-terminal GST; dsDNA, one strand shown
T1 sequence: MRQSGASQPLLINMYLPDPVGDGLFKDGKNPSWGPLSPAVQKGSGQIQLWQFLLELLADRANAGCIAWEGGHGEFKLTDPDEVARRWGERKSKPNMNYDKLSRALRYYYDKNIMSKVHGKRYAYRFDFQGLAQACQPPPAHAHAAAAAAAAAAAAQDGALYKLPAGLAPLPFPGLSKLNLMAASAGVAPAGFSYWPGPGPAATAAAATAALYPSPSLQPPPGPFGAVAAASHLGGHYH
Outline: (§1)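 After expression in yeast as GST fusions, human transcription factors were bound to glutathione beads, DNA-barcoded and mixed with a tag-only sample. The pools were incubated with 200 nmole of a 16-mer random double-stranded DNA library in Tris/NaCl/DTT/glycerol buffer (30 min, room temperature), washed and crosslinked with 0.1% formaldehyde. Proximity ligation with BsaI/T4 ligase ran for 1 h at 37 °C, before PCR amplification and sequencing on an Illumina NextSeq500. Binding signal is a hexamer's read frequency for a factor divided by its frequency for the tag-only sample.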

ETV5 = ETV5 (Homo sapiens, UniProt P41161 1-510); conditions: protein: recombinant; tags: N-terminal GST; dsDNA, one strand shown
Chain of ETV5 (P41161 whole entry): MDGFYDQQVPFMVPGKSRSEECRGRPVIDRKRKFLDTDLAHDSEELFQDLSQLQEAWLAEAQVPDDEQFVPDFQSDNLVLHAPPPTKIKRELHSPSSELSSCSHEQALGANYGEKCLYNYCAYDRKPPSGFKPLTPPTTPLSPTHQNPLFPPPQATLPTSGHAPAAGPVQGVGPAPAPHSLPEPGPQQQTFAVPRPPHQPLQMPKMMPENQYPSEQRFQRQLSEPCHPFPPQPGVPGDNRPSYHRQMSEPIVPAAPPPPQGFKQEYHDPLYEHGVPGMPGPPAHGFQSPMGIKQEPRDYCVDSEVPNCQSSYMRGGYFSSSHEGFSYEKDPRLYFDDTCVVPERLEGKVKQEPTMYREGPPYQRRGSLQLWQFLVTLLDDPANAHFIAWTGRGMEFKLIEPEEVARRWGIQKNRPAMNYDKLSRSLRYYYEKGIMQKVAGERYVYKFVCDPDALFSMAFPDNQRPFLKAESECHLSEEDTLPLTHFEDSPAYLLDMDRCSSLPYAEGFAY
Outline: as §1

HSF1 = HSF1 (Homo sapiens, UniProt Q00613 1-529); conditions: protein: recombinant; tags: N-terminal GST; chain copies: 3; dsDNA, one strand shown
Chain of HSF1 (Q00613 whole entry): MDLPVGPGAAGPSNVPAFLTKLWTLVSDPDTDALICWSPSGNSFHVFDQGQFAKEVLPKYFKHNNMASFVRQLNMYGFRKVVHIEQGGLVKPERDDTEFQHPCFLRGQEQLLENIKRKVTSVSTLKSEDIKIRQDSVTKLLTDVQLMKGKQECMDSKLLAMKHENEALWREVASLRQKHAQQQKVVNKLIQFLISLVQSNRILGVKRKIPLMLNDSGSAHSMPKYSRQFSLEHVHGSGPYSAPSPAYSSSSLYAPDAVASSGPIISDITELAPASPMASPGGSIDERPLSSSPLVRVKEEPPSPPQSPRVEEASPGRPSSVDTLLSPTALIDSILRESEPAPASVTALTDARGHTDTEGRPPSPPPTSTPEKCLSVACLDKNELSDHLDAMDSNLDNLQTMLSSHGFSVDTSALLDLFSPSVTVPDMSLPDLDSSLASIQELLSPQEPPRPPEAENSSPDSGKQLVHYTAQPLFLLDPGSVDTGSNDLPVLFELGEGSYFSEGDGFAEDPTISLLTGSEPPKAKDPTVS
Outline: as §1

SPIC = target: T2, SPIC (Homo sapiens, UniProt Q8N5J4 1-248); conditions: protein: recombinant; tags: N-terminal GST; dsDNA, one strand shown
T2 sequence: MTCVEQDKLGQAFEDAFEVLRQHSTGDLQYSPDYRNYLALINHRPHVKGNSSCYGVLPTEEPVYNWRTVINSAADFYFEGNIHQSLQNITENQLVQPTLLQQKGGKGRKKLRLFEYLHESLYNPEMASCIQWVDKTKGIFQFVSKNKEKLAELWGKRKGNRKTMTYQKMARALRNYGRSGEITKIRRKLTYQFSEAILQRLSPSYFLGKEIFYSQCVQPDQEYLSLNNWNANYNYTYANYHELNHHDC
Outline: as §1

ELF4 = ELF4 (Homo sapiens, UniProt Q99607 1-663); conditions: protein: recombinant; tags: N-terminal GST; dsDNA, one strand shown
Chain of ELF4 (Q99607 whole entry): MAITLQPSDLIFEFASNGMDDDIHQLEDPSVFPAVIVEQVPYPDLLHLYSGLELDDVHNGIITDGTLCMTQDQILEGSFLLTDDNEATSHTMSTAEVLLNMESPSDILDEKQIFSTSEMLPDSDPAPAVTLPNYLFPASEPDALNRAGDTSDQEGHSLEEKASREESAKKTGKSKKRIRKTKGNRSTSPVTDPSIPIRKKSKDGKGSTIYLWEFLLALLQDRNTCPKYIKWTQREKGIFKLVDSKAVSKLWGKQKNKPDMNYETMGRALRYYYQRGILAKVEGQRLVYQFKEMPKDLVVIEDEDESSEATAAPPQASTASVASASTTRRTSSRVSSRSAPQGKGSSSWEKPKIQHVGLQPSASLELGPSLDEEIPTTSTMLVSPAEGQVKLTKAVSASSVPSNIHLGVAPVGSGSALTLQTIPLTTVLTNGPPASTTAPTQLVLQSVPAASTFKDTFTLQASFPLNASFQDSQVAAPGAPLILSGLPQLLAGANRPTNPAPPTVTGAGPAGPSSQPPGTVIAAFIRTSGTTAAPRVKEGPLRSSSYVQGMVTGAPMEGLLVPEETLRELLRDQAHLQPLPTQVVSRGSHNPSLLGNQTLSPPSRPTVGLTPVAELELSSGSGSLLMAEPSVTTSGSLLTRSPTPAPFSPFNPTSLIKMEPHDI
Outline: as §1

ELK4 = target: T3, ELK4 (Homo sapiens, UniProt P28324-2 1-405); conditions: protein: recombinant; tags: N-terminal GST; dsDNA, one strand shown
T3 sequence: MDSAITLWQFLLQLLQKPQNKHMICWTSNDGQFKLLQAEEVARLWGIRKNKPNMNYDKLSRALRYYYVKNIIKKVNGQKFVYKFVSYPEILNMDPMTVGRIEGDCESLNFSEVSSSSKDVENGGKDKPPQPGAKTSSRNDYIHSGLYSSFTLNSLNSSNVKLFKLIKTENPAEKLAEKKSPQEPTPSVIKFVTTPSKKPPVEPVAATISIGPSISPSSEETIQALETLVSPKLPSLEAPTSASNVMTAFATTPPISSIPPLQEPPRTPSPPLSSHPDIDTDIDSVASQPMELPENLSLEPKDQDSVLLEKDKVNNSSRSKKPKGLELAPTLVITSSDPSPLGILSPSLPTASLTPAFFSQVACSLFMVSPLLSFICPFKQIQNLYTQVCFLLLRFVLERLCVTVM
Outline: as §1

ETV2 = target: T4, ETV2 (Homo sapiens, UniProt O00321 1-342); conditions: protein: recombinant; tags: N-terminal GST; dsDNA, one strand shown
T4 sequence: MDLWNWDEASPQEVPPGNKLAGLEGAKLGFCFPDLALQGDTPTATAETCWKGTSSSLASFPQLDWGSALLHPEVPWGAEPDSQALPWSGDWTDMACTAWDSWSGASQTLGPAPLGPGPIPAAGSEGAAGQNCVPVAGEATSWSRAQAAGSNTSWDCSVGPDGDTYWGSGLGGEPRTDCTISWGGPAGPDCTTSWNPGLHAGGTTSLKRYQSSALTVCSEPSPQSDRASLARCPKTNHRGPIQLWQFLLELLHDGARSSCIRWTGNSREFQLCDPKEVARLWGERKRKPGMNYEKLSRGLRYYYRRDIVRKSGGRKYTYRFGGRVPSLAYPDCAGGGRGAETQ
Outline: as §1

ELF3 = target: T5, ELF3 (Homo sapiens, UniProt P78545 1-371); conditions: protein: recombinant; tags: N-terminal GST; dsDNA, one strand shown
T5 sequence: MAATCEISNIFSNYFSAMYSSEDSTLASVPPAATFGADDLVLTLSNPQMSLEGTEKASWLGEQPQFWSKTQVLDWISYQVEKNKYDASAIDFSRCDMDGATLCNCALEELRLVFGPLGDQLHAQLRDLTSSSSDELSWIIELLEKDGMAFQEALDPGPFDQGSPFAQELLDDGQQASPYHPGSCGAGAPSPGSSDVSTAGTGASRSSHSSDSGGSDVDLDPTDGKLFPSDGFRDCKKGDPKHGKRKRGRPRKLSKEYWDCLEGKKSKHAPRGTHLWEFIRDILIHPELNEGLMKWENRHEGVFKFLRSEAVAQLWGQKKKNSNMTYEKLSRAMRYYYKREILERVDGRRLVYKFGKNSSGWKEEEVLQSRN
Outline: as §1

ETV1 = ETV1 (Homo sapiens, UniProt P50549 1-477); conditions: protein: recombinant; tags: N-terminal GST; dsDNA, one strand shown
Chain of ETV1 (P50549 whole entry): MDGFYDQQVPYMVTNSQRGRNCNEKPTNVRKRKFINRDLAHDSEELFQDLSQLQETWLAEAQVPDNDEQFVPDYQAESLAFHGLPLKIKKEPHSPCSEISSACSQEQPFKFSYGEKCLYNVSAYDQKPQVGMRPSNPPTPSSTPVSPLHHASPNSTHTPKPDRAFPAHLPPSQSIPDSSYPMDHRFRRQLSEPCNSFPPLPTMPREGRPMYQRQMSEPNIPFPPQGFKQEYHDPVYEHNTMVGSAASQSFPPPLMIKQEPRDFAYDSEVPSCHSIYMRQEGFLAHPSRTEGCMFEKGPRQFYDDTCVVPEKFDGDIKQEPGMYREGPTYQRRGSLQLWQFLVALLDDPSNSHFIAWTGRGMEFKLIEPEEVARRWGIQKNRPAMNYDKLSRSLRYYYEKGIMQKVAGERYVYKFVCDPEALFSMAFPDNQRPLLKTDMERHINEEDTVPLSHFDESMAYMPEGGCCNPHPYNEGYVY
Outline: as §1

Sequence	binding signal (FEV)	binding signal (ETV5)	binding signal (HSF1)	binding signal (SPIC)	binding signal (ELF4)	binding signal (ELK4)	binding signal (ETV2)	binding signal (ELF3)	binding signal (ETV1)
CTTGTC	1.23 fold enrichment (6-mer frequency, TF over GST control)	1.34 fold enrichment (6-mer frequency, TF over GST control)	1.07 fold enrichment (6-mer frequency, TF over GST control)	1.14 fold enrichment (6-mer frequency, TF over GST control)	1.41 fold enrichment (6-mer frequency, TF over GST control)	1.33 fold enrichment (6-mer frequency, TF over GST control)	1.08 fold enrichment (6-mer frequency, TF over GST control)	1.32 fold enrichment (6-mer frequency, TF over GST control)	1.27 fold enrichment (6-mer frequency, TF over GST control)
TGTCTC	1.22 fold enrichment (6-mer frequency, TF over GST control)	1.33 fold enrichment (6-mer frequency, TF over GST control)	1.01 fold enrichment (6-mer frequency, TF over GST control)	1.11 fold enrichment (6-mer frequency, TF over GST control)	1.36 fold enrichment (6-mer frequency, TF over GST control)	1.11 fold enrichment (6-mer frequency, TF over GST control)	1.26 fold enrichment (6-mer frequency, TF over GST control)	1.18 fold enrichment (6-mer frequency, TF over GST control)	1.22 fold enrichment (6-mer frequency, TF over GST control)
TGCGTA	1.06 fold enrichment (6-mer frequency, TF over GST control)	1.12 fold enrichment (6-mer frequency, TF over GST control)	1.06 fold enrichment (6-mer frequency, TF over GST control)	1.11 fold enrichment (6-mer frequency, TF over GST control)	1.08 fold enrichment (6-mer frequency, TF over GST control)	1.27 fold enrichment (6-mer frequency, TF over GST control)	1.21 fold enrichment (6-mer frequency, TF over GST control)	1.01 fold enrichment (6-mer frequency, TF over GST control)	1.24 fold enrichment (6-mer frequency, TF over GST control)
GGAAAA	1.2 fold enrichment (6-mer frequency, TF over GST control)	1.32 fold enrichment (6-mer frequency, TF over GST control)	1.62 fold enrichment (6-mer frequency, TF over GST control)	1.29 fold enrichment (6-mer frequency, TF over GST control)	1.19 fold enrichment (6-mer frequency, TF over GST control)	1.01 fold enrichment (6-mer frequency, TF over GST control)	1.22 fold enrichment (6-mer frequency, TF over GST control)	1.39 fold enrichment (6-mer frequency, TF over GST control)	1.27 fold enrichment (6-mer frequency, TF over GST control)
ATGTAC	1.3 fold enrichment (6-mer frequency, TF over GST control)	1.23 fold enrichment (6-mer frequency, TF over GST control)	1.16 fold enrichment (6-mer frequency, TF over GST control)	1.31 fold enrichment (6-mer frequency, TF over GST control)	1.31 fold enrichment (6-mer frequency, TF over GST control)	1.37 fold enrichment (6-mer frequency, TF over GST control)	1.39 fold enrichment (6-mer frequency, TF over GST control)	1.3 fold enrichment (6-mer frequency, TF over GST control)	1.35 fold enrichment (6-mer frequency, TF over GST control)
CTGACA	1.19 fold enrichment (6-mer frequency, TF over GST control)	1.22 fold enrichment (6-mer frequency, TF over GST control)	1.01 fold enrichment (6-mer frequency, TF over GST control)	1.03 fold enrichment (6-mer frequency, TF over GST control)	1.27 fold enrichment (6-mer frequency, TF over GST control)	1.29 fold enrichment (6-mer frequency, TF over GST control)	1.2 fold enrichment (6-mer frequency, TF over GST control)	1.25 fold enrichment (6-mer frequency, TF over GST control)	1.19 fold enrichment (6-mer frequency, TF over GST control)
GAAGCA	1.29 fold enrichment (6-mer frequency, TF over GST control)	1.41 fold enrichment (6-mer frequency, TF over GST control)	1.06 fold enrichment (6-mer frequency, TF over GST control)	1.19 fold enrichment (6-mer frequency, TF over GST control)	1.27 fold enrichment (6-mer frequency, TF over GST control)	1.2 fold enrichment (6-mer frequency, TF over GST control)	1.37 fold enrichment (6-mer frequency, TF over GST control)	1.27 fold enrichment (6-mer frequency, TF over GST control)	1.41 fold enrichment (6-mer frequency, TF over GST control)
CGACCC	1.17 fold enrichment (6-mer frequency, TF over GST control)	1.3 fold enrichment (6-mer frequency, TF over GST control)	1.03 fold enrichment (6-mer frequency, TF over GST control)	1.23 fold enrichment (6-mer frequency, TF over GST control)	1.31 fold enrichment (6-mer frequency, TF over GST control)	1.17 fold enrichment (6-mer frequency, TF over GST control)	1.39 fold enrichment (6-mer frequency, TF over GST control)	1.2 fold enrichment (6-mer frequency, TF over GST control)	1.23 fold enrichment (6-mer frequency, TF over GST control)
AAACTG	1.06 fold enrichment (6-mer frequency, TF over GST control)	1.09 fold enrichment (6-mer frequency, TF over GST control)	1.01 fold enrichment (6-mer frequency, TF over GST control)	1.07 fold enrichment (6-mer frequency, TF over GST control)	1.1 fold enrichment (6-mer frequency, TF over GST control)	1.06 fold enrichment (6-mer frequency, TF over GST control)	1.09 fold enrichment (6-mer frequency, TF over GST control)	1.01 fold enrichment (6-mer frequency, TF over GST control)	1.13 fold enrichment (6-mer frequency, TF over GST control)
